Target: Sialic acid-binding Ig-like lectin 9 (Homo sapiens) (UniProt Q9Y336)
Assay: Hs-Siglec9 ALPHAscreen SOP 20170721
Parameters: scale not given: direction of the effect not stated beside the values
Conditions: 10 µM

Chain of Sialic acid-binding Ig-like lectin 9 (Homo sapiens) (Q9Y336 whole entry): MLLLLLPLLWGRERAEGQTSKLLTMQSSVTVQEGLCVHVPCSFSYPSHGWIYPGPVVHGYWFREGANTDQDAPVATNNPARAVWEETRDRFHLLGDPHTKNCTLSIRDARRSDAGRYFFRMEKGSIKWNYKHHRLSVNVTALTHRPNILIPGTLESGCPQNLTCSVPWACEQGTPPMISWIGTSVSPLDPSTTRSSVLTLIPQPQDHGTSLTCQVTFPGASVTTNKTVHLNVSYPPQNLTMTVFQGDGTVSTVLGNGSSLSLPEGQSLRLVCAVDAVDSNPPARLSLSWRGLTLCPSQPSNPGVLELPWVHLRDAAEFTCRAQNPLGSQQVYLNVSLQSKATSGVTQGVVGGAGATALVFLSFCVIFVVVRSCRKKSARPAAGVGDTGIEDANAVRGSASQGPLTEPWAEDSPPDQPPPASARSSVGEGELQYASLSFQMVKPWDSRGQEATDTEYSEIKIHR

Compared with O=C(c1cscn1)N1C[C@@H]2[C@@H](C1)OCC(=O)N2CC1CCCC1, O=C1COc2c(cccc2C(=O)N2CCCCC2Cn2cccn2)N1 (stereo not given) is lower in Percent Effect: 6.36% for the first, 5.65% for the second.

Compared with CN(CC(F)(F)F)C(=O)C1CSCN1C(=O)OC(C)(C)C (stereo not given), Cc1cc(CN(C)C(=O)C2CCCN(C(=O)c3cccs3)C2)no1 (stereo not given) is higher in Percent Effect: -3.23% for the first, 10.4% for the second.

Compared with Cc1nc(C2CCCN(C(=O)c3ccco3)C2)no1 (stereo not given), Cc1nccn1-c1cccc(C2CCCN(C3CCCCC3)C2)n1 (stereo not given) is higher in Percent Effect: -2.53% for the first, -0.877% for the second.

Compared with Cn1ccc(C(=O)N2CCN(c3cc(C#N)ccn3)CC2)cc1=O, Cn1ccc(C(=O)N2CCN(c3ncccn3)CC2)cc1=O is lower in Percent Effect: 26.1% for the first, 9.56% for the second.

Going from CC(=O)N1CCOCC2(CCN(Cc3ccc(C)s3)CC2)C1 to CC(C)N1CCOCC2(CN(Cc3nccs3)CCO2)C1 (stereo not given), the Percent Effect falls from -0.245% to -3.15%.

First: CCc1cccc(N2CCC(NC(=O)c3cc[nH]n3)CC2)c1
Second: CN(Cc1cccc(F)c1)C(=O)CN1CCCCC1Cn1cncn1 (stereo not given)
The Percent Effect of the first is lower: -6.72% for the first, 5.97% for the second.

First: C[S+]([O-])c1nncn1CC(=O)c1ccc(Cl)c(Cl)c1 (stereo not given)
Second: Cc1nc(CC(=O)N2CCCCC2c2ccn3ccnc3n2)cs1 (stereo not given)
The Percent Effect of the first is higher: 15.3% for the first, 4.95% for the second.

First: Cc1ccc2c(c1)OCCCC2NCc1nnc2n1CCCCC2 (stereo not given)
Second: Cc1cccc(-c2ccc3nc(C4CCN(CC5CC5)CC4)nn3c2)c1
The Percent Effect of the first is higher: 17.1% for the first, 13.9% for the second.

Going from NC(=O)c1csc(C(=O)N2CCCC(n3ccnc3)C2)c1 (stereo not given) to O=C(COCc1nc(-c2ccncc2)no1)N1CCCCCC1, the Percent Effect rises from 3% to 21.3%.

Compared with CS(=O)(=O)NCCNC(=O)C1(c2cccc(Cl)c2)CC1, CN(CCN1CCOCC1)C(=O)CCc1cccc(Cl)c1 is lower in Percent Effect: 1.31% for the first, -7.75% for the second.

First: CC(C)CCN1CCN(Cc2nc(C3CC3)no2)CC1
Second: CCC(=O)NCCc1cc(N2CCN(C(C)=O)CC2)nc(C2CC2)n1
The Percent Effect of the first is higher: -0.524% for the first, -2.83% for the second.

First: Cc1nnc2n1CCN(Cc1csc(-c3ccc(F)cc3)n1)C2
Second: Cc1nc(CN2CCCC2c2ccsc2)nc2ccccc12 (stereo not given)
The Percent Effect of the first is higher: 4.19% for the first, 2.94% for the second.

First: Cc1cc(NC(=O)NCC(C)O)n(C)n1 (stereo not given)
Second: Cc1cc(NC(=O)NCc2cccnc2OC(C)C)n(C)n1
The Percent Effect of the first is higher: 7.06% for the first, 3.66% for the second.

First: O=C(c1cccc(NCCO)c1)N1CCOCC1
Second: CN(Cc1ccc(F)cc1)CC1(O)CCN(C(=O)c2ccccc2)C1 (stereo not given)
The Percent Effect of the first is higher: 2.34% for the first, 2.19% for the second.

First: CNc1cc(C)nc(C2CN(Cc3ccc(C)nc3)CCO2)c1 (stereo not given)
Second: COc1c(C2CCCN2CC(=O)Nc2cc(C)no2)c(C)nn1C (stereo not given)
The Percent Effect of the first is lower: -3.85% for the first, 4.82% for the second.

First: Cc1ccc(CNC(=O)NCc2cccnc2N(C)C)s1
Second: CCN(CC)C(=O)CCNC(=O)Cc1nc(-c2ccco2)oc1C
The Percent Effect of the first is higher: 4.07% for the first, -1.71% for the second.

Compared with CC(C)CCC(C)NC(=O)c1ccc(OCC(N)=O)cc1 (stereo not given), CCN(Cc1ccc2c(c1)OCCO2)S(=O)(=O)N(C)C(C)C is higher in Percent Effect: 5.06% for the first, 16% for the second.

First: CN(C)C(=O)COC[C@]12COC[C@H]1CN(Cc1ccoc1)C2
Second: CCN1CCCC1CN(CCN(C)C)S(=O)(=O)c1ccc(C#N)cc1 (stereo not given)
The Percent Effect of the first is lower: 10.2% for the first, 21.3% for the second.

First: Cc1nsc(N2CCCN(c3nc(C4CC4)ns3)CC2)n1
Second: FC(F)(F)Cc1noc(CN2CCCC2c2noc(C3CC3)n2)n1 (stereo not given)
The Percent Effect of the first is higher: 5.05% for the first, 4.29% for the second.

First: Cc1nc(NC(=O)CN2CCc3c(nc(C(C)C)n3C)C2)sc1C
Second: CC(O)CN1CCC(CNCc2c[nH]nc2C(C)(C)C)CC1 (stereo not given)
The Percent Effect of the first is higher: 11% for the first, 1.39% for the second.

Tested on: Trypanosoma cruzi
Assay: Trypanosoma cruzi phosphomannomutase and mannose-1-phosphate guanylyltransferase assay
Format: functional
Parameters: scale not given: direction of the effect not stated beside the values
Conditions: 10 µM

First: O=C(c1cscn1)N1C[C@@H]2[C@@H](C1)OCC(=O)N2CC1CCCC1
Second: O=C1COc2c(cccc2C(=O)N2CCCCC2Cn2cccn2)N1 (stereo not given)
The Percent Effect of the first is lower: -5.01% for the first, -2.84% for the second.

First: CN(CC(F)(F)F)C(=O)C1CSCN1C(=O)OC(C)(C)C (stereo not given)
Second: Cc1cc(CN(C)C(=O)C2CCCN(C(=O)c3cccs3)C2)no1 (stereo not given)
The Percent Effect of the first is lower: -3.33% for the first, 3.64% for the second.

Going from Cc1nc(C2CCCN(C(=O)c3ccco3)C2)no1 (stereo not given) to Cc1nccn1-c1cccc(C2CCCN(C3CCCCC3)C2)n1 (stereo not given), the Percent Effect rises from -0.308% to 2.17%.

Going from Cn1ccc(C(=O)N2CCN(c3cc(C#N)ccn3)CC2)cc1=O to Cn1ccc(C(=O)N2CCN(c3ncccn3)CC2)cc1=O, the Percent Effect falls from 4.06% to -3.49%.

Going from CC(=O)N1CCOCC2(CCN(Cc3ccc(C)s3)CC2)C1 to CC(C)N1CCOCC2(CN(Cc3nccs3)CCO2)C1 (stereo not given), the Percent Effect falls from 6.37% to 2.66%.

Going from CCc1cccc(N2CCC(NC(=O)c3cc[nH]n3)CC2)c1 to CN(Cc1cccc(F)c1)C(=O)CN1CCCCC1Cn1cncn1 (stereo not given), the Percent Effect rises from -3.59% to 1.08%.

Going from C[S+]([O-])c1nncn1CC(=O)c1ccc(Cl)c(Cl)c1 (stereo not given) to Cc1nc(CC(=O)N2CCCCC2c2ccn3ccnc3n2)cs1 (stereo not given), the Percent Effect falls from 5.57% to -1.78%.

Going from Cc1ccc2c(c1)OCCCC2NCc1nnc2n1CCCCC2 (stereo not given) to Cc1cccc(-c2ccc3nc(C4CCN(CC5CC5)CC4)nn3c2)c1, the Percent Effect falls from 5.57% to 3.77%.

First: NC(=O)c1csc(C(=O)N2CCCC(n3ccnc3)C2)c1 (stereo not given)
Second: O=C(COCc1nc(-c2ccncc2)no1)N1CCCCCC1
The Percent Effect of the first is higher: 2.56% for the first, -35.1% for the second.

Compared with CS(=O)(=O)NCCNC(=O)C1(c2cccc(Cl)c2)CC1, CN(CCN1CCOCC1)C(=O)CCc1cccc(Cl)c1 is lower in Percent Effect: 1.07% for the first, -4.58% for the second.

First: CC(C)CCN1CCN(Cc2nc(C3CC3)no2)CC1
Second: CCC(=O)NCCc1cc(N2CCN(C(C)=O)CC2)nc(C2CC2)n1
The Percent Effect of the first is higher: 1.17% for the first, -6.72% for the second.

First: Cc1nnc2n1CCN(Cc1csc(-c3ccc(F)cc3)n1)C2
Second: Cc1nc(CN2CCCC2c2ccsc2)nc2ccccc12 (stereo not given)
The Percent Effect of the first is higher: 8.26% for the first, 4% for the second.

Going from Cc1cc(NC(=O)NCC(C)O)n(C)n1 (stereo not given) to Cc1cc(NC(=O)NCc2cccnc2OC(C)C)n(C)n1, the Percent Effect falls from 5.64% to 0.103%.

Going from O=C(c1cccc(NCCO)c1)N1CCOCC1 to CN(Cc1ccc(F)cc1)CC1(O)CCN(C(=O)c2ccccc2)C1 (stereo not given), the Percent Effect falls from -2.46% to -8.1%.

Compared with CNc1cc(C)nc(C2CN(Cc3ccc(C)nc3)CCO2)c1 (stereo not given), COc1c(C2CCCN2CC(=O)Nc2cc(C)no2)c(C)nn1C (stereo not given) is lower in Percent Effect: -1.19% for the first, -4.74% for the second.

Going from Cc1ccc(CNC(=O)NCc2cccnc2N(C)C)s1 to CCN(CC)C(=O)CCNC(=O)Cc1nc(-c2ccco2)oc1C, the Percent Effect falls from -4.68% to -5.75%.

Compared with CC(C)CCC(C)NC(=O)c1ccc(OCC(N)=O)cc1 (stereo not given), CCN(Cc1ccc2c(c1)OCCO2)S(=O)(=O)N(C)C(C)C is higher in Percent Effect: -2.7% for the first, 5.99% for the second.

First: CN(C)C(=O)COC[C@]12COC[C@H]1CN(Cc1ccoc1)C2
Second: CCN1CCCC1CN(CCN(C)C)S(=O)(=O)c1ccc(C#N)cc1 (stereo not given)
The Percent Effect of the first is higher: 5.77% for the first, 4.5% for the second.

Going from Cc1nsc(N2CCCN(c3nc(C4CC4)ns3)CC2)n1 to FC(F)(F)Cc1noc(CN2CCCC2c2noc(C3CC3)n2)n1 (stereo not given), the Percent Effect falls from 4.9% to 4.06%.

First: Cc1nc(NC(=O)CN2CCc3c(nc(C(C)C)n3C)C2)sc1C
Second: CC(O)CN1CCC(CNCc2c[nH]nc2C(C)(C)C)CC1 (stereo not given)
The Percent Effect of the first is higher: 8.69% for the first, -6.7% for the second.
